Epigenetic derep = Quantitative High-Throughput Screen for Regulators of Epigenetic Control; murine LDR cells, GFP reporter derepression, 30 h; Potency, µM (titrated, usually from 53.9 µM), actives largely listed as activators; 280,000 tested, 0.2% active; further: nearly all actives have a fitted effect of over 60% in size
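GFP-positive cell count by laser-scanning cytometry (objects 20–120 um) after 30 h, 37 C compound exposure of murine LDR cells; reporter is CMV-GFP integrated at a silenced locus, inducible by HDAC or DNMT inhibitors.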
Mm-Cpn inhibitor = Inhibitors of TCP-1 ring complex (TRiC) of Methanococcus maripaludis (MmCpn): qHTS; Chaperonin Mm-Cpn (Methanococcus maripaludis); purified Mm-Cpn ATPase, ADP Transcreener TR-FRET; Potency, µM (doses to about 76.9 µM), actives largely listed as inhibitors; 330,000 tested, 0.031% active; AID 504842, 2011; further: nearly all actives have a fitted effect of over 80% in size
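ATPase read-out: TR-FRET ADP immunoassay (anti-ADP Eu cryptate vs ADP-d2), ex 320 nm, em 590/665 nm; signal drops as ADP forms. Enzyme 25 nM, ATP 10 uM, 30 min at 37°C after 10 min compound preincubation.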
MBNL1-CUG inh = qHTS Assay for Inhibitors of MBNL1-poly(CUG) RNA binding; Potency, µM (series often up to 57.5 µM), most hits filed as inhibitors; 280,000 tested, 0.036% active; TR-FRET MBNL1-His/biotin-(CUG)12 binding, 665/545 ratio; active means well fitted inhibition curve with a large enough effect in the signal ratio, with a control signal flat, not every such curve was filed as active; inconclusive means small, poorly fitted or top-dose-only effect, or effect the other way, or a change in a side signal; inactive means no such curve, though single readings can be large or run the other way; the % refers to the signal ratio
Target sequence (Q9NR56 whole entry, looked up): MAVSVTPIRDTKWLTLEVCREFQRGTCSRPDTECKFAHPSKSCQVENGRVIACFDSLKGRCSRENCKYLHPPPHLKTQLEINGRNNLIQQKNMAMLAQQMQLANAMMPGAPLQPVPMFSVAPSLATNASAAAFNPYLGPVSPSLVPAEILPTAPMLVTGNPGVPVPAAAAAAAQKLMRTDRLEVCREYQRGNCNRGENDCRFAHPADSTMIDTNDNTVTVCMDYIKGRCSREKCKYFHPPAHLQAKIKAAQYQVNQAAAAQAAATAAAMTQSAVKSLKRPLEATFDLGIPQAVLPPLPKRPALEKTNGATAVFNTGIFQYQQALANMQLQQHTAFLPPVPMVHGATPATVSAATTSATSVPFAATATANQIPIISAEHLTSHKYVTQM
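TR-FRET between His-tagged MBNL1 and biotin-(CUG)12 RNA, detected with Tb anti-His antibody (0.055 ng/ul) and streptavidin-XL665 (5 nM), 60 min at room temperature. Compounds titrated 92 nM to 58 uM; 665/545 nm ratio normalized to buffer and complex controls.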
uPA generation = qHTS for Inhibitors of Cell Surface uPA Generation. cell surface uPA generation assay, qHTS. Potency, µM (doses to about 38.3 µM), most hits filed as inhibitors. 330,000 tested, 0.31% active; active means well fitted inhibition curve with a large enough effect; inconclusive means small, poorly fitted or top-dose-only effect; inactive means no such curve, though single readings can be large or run the other way; tested in mouse RAW 264.7 cells; further: nearly all actives have a fitted effect of over 55% in size
CCT chaperon mod = High-Throughput Screening for Modulators of Cytosolic Chaperonin Activity. purified chaperonin ATPase assay, HTRF ADP detection, 30 min. activity change, % (test concentration not listed), hits read low. 360,000 tested, 0.3% active. AID 651819, 2012; in the data active means activity change below about -30%
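ATPase activity: ADP formed was measured by HTRF Transcreener (665/615 nm ratio) after 30 min at 37 deg C with 10 uM ATP. Compounds screened at one 76 uM concentration against 40 or 20 nM TRiC in Tris pH 7.4/KCl/MgCl2/DTT buffer.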
Akt phos inh = HTS Assay for Inhibitors of Akt Phophorylation: Primary Screen | Neuro2A IGF-stimulated pAkt S473 HTRF, 20 min; active compounds read low | activity change, % for hits at 50 µM | 360,000 tested, 0.32% active | AID 651550, 2012; in the data active means activity change below about -80%; inconclusive means mostly about -51% to -80%
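Neuro2A cells in DMEM with 0.5% FBS, overnight at 37 deg C, given compound at single 50 µM final, then IGF (6 nM final) for 20 min at 37 deg C. Lysed; phospho-Akt Ser473 by HTRF after 24 h, 665/615 ratio.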
Numbers stand for hits; n = inactive; u = inconclusive; x = not tested or not shown; [ ] = another dose, or the depositor's remark. Most compounds without a hit are left out; they make up all but 0.97% or so of the library. Unless noted, the call rests on the fitted dose curve; in most records, active means well fitted curve in the direction sought with a large enough effect; inconclusive means small, poorly fitted or top-dose-only effect, or another doubt; inactive means no such curve, though single readings can be large; an effect the other way counts as inactive or inconclusive.

SMILES	Epigenetic derep	Mm-Cpn inhibitor	MBNL1-CUG inh	uPA generation	CCT chaperon mod	Akt phos inh
C=CCn1c(-c2cccc(Cl)c2)n[nH]c1=S	n	n	n	n	n	-109%
CSc1nc(N)nc(SCC(=O)C23CC4CC(CC(C4)C2)C3)c1C#N	n	n	n	x	n	n
CCOc1cc(/C=N/Nc2nc(N3CCCCC3)nc(N3CCCCC3)n2)ccc1OC(=O)c1ccco1	n	n	n	13µM	n	n
COc1cc2c(ccc3cc(OC)c(OC)c(O)c32)cc1O	n	n	u	10µM	n	n
Cc1ccc(CN2CCN(C3CCN(C(=O)Nc4ccccc4C(F)(F)F)CC3)C(=O)C2=O)cc1	n	x	x	x	x	x
CCC1CCCCN1CCNC(=O)C1CCN(S(=O)(=O)c2cccc3nsnc23)CC1 (stereo not given)	x	n	u	n	-74	x
CC(NC(=O)Cc1ccc(-c2ccccc2)cc1)c1ccccc1 (stereo not given)	n	n	n	n	-43	n
O=C(CSCc1c(Cl)cccc1Cl)Nc1ccc2c(c1)OCCO2	n	n	n	n	n	n
COc1ccc(C)cc1S(=O)(=O)N(CC(=O)O)c1ccc(F)cc1	n	x	n	n	-33	n
CCOC(=O)C(=O)Nc1ccc(Oc2ccccc2)cc1	n	n[15.4 µM]	n	n	n	n
COc1ccc(N=C/C=C2\C=C(c3ccccc3)OC(C)(C)O2)cc1	u	n	n	n	n	n
Cc1ccc(N2CC(NC(=O)c3ccc4c(c3)OCO4)CC2=O)cc1 (stereo not given)	n	x	x	x	x	x
N#Cc1ccsc1NC(=O)CN1CCCCCC1	n	n	n	n	n	n
COCCNC(=O)CN1C(=O)NC2(CCCc3cc(OC)ccc32)C1=O (stereo not given)	x	n	n	n	-36	n
CCOC(=O)C(=O)Nc1ccc(F)cc1	n	n	n	n	-84	x
Cc1ccc(-c2nnc(SCC(=O)Nc3ccccc3F)o2)cc1	n	n	n	8.9µM	n	n
O=c1[nH]c2ccccc2nc1/C=C(\O)c1cccs1	22µM	n	u	n	n	n
COCCn1c(=O)[nH]c2cc(C(=O)NCCN3CCN(c4cccc(Cl)c4)CC3)ccc2c1=O	n	n	n	n	n	-118%
O=C(OC1CCOC1=O)c1cc(-c2cccs2)nc2ccccc12 (stereo not given)	n	n	n	n	-74	n
CCc1cccc(NC(=O)C2CCCN(S(=O)(=O)c3c(C)[nH]c(=O)[nH]c3=O)C2)c1 (stereo not given)	n	x	n	n	-41	n
COc1ccc(-c2c(-c3ccc(O)cc3O)n[nH]c2C(F)(F)F)cc1	n	40µM	n	n	n	n
CCc1ccc(S(=O)(=O)c2nnn3c2nc(NCc2cccc(OC)c2)c2cc(Cl)ccc23)cc1	n	x	x	x	x	x
CCn1cc(S(=O)(=O)c2cc(C)cc(C)c2)c(=O)c2cc(F)c(N3CCN(c4ccccc4)CC3)cc21	n	x	x	x	x	x
CCN(CC(=O)Nc1cc(Cl)ccc1C)C(=O)c1cc([N+](=O)[O-])ccc1N1CCOCC1	x	n	x	n	n	n
COc1ccc2c(-c3ccc(OCCN4CCCCC4)cc3)c(-c3ccccc3OC)sc2c1	x	n	x	u	n	n
SMILES	Epigenetic derep	Mm-Cpn inhibitor	MBNL1-CUG inh	uPA generation	CCT chaperon mod	Akt phos inh
COc1ccc(-c2nnc(SCC(=O)Nc3ccccc3OC)o2)cc1	n	n	n	n	n	n
COc1cc(NC(=O)c2cnc(NCc3ccccc3)nc2C)cc(OC)c1OC	x	n	n	n	n	n
Cc1cc(C)n(CCCNC(=O)c2ccc(C)o2)n1	x	n	x	n	n	n
N#C/C(=C\c1ccc(Cl)cc1)c1nc2ncccc2[nH]1	n	n	n	n	n	-105%
COc1cc(O)c(C(=O)/C=C/c2ccccc2)c(OC)c1	u	n	n	8.9µM	n	n
CCNC(=O)CN1C(=O)NC2(CCCc3cc(OC)ccc32)C1=O (stereo not given)	n	n	n	n	n	n
O=C(CSc1nnc(-c2ccccc2)o1)Nc1ccccc1F	n	n	n	u	n	n

High-throughput results deposited in PubChem by National Center for Advancing Translational Sciences (NCATS).
